Data: PubChem BioAssay (Tox21)
Inconclusive results are not listed. Entries that show only a call come without a potency. Activity calls are given as the source filed them. Unless noted, calls follow the shape of the dose curve; as a rule, active = well fitted curve in the direction sought with a large enough effect in the repeat runs; inconclusive = weak or mixed curves; inactive = no such curve, though single readings can be large; an effect the other way counts as inactive or inconclusive.

Assays:
[1] = qHTS assay to identify small molecule agonists of the androgen receptor (AR) signaling pathway in the presence of an antagonist - cell viability counter screen (AID 1259379);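 also: MDA-kb2 human breast cancer cells carrying an MMTV luciferase reporter; series mostly up to about 92 µM; nearly all actives have a fitted effect of over 25% in size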
Procedure, shortened: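 Nilutamide-containing (3.0uM final) MDA-kb2 cultures, 3,000 cells/well, were treated with compounds across 15 concentrations. After 16 hr at 37C with no CO2, cell viability was determined by CellTiter-Fluor fluorescence in the luciferase assay wells.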

[2] = qHTS assay to identify small molecule agonists of the estrogen receptor beta (ER-beta) signaling pathway - cell viability counter screen (AID 1259380); also: nearly all actives have a fitted effect of over 30% in size; also: potency is read from the fitted curve at half-maximal effect
Procedure, shortened: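 Steps: plate ER-beta-UAS-bla HEK293T cells, rest 6 hr; add compounds in DMSO; incubate 16 hr at 37C, 5% CO2; add FRET substrate 2 hr; add CellTiter-Glo, wait 30 min at room temperature; read luminescence.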

[3] = qHTS assay to identify small molecule antagonists of the estrogen receptor beta (ER-beta) signaling pathway - cell viability counter screen (AID 1259382);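 also: HEK293T cells carrying ER-beta-UAS-bla reporter stimulated with estradiol; series mostly up to about 92 µM; nearly all actives have a fitted effect of over 55% in size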
Procedure, shortened: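 Viability is scored by CellTiter-Glo luminescence (30 min, room temperature) in ER-beta-UAS-bla HEK293T wells already read for reporter fluorescence. Compound exposure lasts 16 hr at 37C alongside 1nM 17-beta-estradiol in charcoal-stripped serum medium.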

[4] = target: Estrogen receptor (Homo sapiens) (UniProt P03372); experiment: qHTS assay to identify small molecule agonists of the estrogen receptor alpha (ER-alpha) signaling pathway in the presence of an antagonist (AID 1259383; calls by dose curve; also: top concentration of the series differs between compounds; nearly all actives have a fitted effect of over 15% in size)
Estrogen receptor (Homo sapiens), sequence (P03372 whole entry, looked up): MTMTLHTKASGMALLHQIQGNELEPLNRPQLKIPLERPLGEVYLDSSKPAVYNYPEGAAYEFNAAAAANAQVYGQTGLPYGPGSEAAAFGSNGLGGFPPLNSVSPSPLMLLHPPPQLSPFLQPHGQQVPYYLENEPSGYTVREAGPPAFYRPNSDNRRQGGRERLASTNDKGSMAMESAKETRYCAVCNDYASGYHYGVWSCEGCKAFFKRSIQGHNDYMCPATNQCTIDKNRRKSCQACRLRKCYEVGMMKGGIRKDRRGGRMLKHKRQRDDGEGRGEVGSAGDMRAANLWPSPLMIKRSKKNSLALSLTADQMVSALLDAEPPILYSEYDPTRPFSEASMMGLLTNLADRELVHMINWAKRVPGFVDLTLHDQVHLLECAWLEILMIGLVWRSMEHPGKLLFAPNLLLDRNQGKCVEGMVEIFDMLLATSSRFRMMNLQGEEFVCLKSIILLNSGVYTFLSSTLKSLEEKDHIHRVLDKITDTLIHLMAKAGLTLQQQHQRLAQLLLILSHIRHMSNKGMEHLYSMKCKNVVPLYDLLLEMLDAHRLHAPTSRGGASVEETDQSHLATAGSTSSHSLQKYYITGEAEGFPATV
Procedure, shortened: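 Readout was ERE-driven luciferase luminescence in VM7Luc4E2 cells, which express full-length ER-alpha endogenously. Compounds were tested at 15 concentrations for 22hr alongside 10.0nM ICI-182,780 (final concentration).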

[5] = qHTS assay to identify small molecule agonists or antagonists of the thyroid stimulating hormone receptor (TSHR) signaling pathway - wild type cell line counter screen (AID 1259384; calls by dose curve)
Procedure, shortened: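 Counter screen in untransfected Hek293: compounds (15-point titration, triplicate) plus phosphodiesterase inhibitor Ro20-1724 added after 18 h plating; 30 min RT. Intracellular cAMP via competitive d2/cryptate immunoassay, 1 h incubation.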

[6] = target: Thyrotropin receptor (Homo sapiens) (UniProt P16473); experiment: qHTS assay to identify small molecule antagonists of the thyroid stimulating hormone receptor (TSHR) signaling pathway (AID 1259385; calls by dose curve; also: nearly all actives have a fitted effect of over 20% in size)
Thyrotropin receptor (Homo sapiens), sequence (P16473 whole entry, looked up): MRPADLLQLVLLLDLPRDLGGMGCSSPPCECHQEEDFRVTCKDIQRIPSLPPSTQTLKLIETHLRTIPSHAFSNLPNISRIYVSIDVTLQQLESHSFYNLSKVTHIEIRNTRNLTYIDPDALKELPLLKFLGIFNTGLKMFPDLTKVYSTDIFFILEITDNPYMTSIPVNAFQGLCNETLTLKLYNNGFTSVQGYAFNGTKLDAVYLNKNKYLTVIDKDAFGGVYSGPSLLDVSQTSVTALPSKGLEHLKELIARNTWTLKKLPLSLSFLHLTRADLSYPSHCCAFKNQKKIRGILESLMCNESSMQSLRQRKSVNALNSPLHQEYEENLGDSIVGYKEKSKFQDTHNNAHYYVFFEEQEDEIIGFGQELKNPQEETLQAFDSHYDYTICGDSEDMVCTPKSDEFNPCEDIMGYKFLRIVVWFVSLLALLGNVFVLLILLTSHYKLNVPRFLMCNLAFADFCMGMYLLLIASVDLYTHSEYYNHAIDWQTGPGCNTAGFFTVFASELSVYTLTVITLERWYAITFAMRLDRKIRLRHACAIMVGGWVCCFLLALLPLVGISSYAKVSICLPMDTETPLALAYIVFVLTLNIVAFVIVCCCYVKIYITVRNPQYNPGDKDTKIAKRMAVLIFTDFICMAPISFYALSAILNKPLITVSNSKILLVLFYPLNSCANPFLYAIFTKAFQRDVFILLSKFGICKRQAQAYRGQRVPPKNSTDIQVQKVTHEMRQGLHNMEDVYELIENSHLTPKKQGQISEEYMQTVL
Procedure, shortened: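 Antagonist mode: compound-treated TSHR-expressing HEK293 cells were stimulated with 1.5 ng/mL TSH (final) in presence of Ro20-1724 for 30 min at RT. HTRF cAMP detection after 1 h; each compound tested at 15 concentrations, triplicate.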

[7] = qHTS assay to identify small molecule agonists of the estrogen receptor alpha (ER-alpha) signaling pathway in the presence of an antagonist - cell viability counter screen (AID 1259386);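 also: series mostly up to about 92 µM; cells exposed to compounds for 22 h at 37 °C before the viability read; nearly all actives have a fitted effect of over 30% in size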
Procedure, shortened: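 In this counter screen, compound effects on VM7Luc4E2 viability were tested in the presence of the antagonist ICI-182,780 at 10.0nM final. Compounds were dosed at 15 concentrations, exposure lasted 22hr, and the CellTiter-Fluor signal was read.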

[8] = target: Progesterone receptor (Homo sapiens) (UniProt P06401); experiment: qHTS assay to identify small molecule agonists of the progesterone receptor (PR) signaling pathway (AID 1346784; calls by dose curve; also: nearly all actives have a fitted effect of over 30% in size)
Progesterone receptor (Homo sapiens), sequence (P06401 whole entry, looked up): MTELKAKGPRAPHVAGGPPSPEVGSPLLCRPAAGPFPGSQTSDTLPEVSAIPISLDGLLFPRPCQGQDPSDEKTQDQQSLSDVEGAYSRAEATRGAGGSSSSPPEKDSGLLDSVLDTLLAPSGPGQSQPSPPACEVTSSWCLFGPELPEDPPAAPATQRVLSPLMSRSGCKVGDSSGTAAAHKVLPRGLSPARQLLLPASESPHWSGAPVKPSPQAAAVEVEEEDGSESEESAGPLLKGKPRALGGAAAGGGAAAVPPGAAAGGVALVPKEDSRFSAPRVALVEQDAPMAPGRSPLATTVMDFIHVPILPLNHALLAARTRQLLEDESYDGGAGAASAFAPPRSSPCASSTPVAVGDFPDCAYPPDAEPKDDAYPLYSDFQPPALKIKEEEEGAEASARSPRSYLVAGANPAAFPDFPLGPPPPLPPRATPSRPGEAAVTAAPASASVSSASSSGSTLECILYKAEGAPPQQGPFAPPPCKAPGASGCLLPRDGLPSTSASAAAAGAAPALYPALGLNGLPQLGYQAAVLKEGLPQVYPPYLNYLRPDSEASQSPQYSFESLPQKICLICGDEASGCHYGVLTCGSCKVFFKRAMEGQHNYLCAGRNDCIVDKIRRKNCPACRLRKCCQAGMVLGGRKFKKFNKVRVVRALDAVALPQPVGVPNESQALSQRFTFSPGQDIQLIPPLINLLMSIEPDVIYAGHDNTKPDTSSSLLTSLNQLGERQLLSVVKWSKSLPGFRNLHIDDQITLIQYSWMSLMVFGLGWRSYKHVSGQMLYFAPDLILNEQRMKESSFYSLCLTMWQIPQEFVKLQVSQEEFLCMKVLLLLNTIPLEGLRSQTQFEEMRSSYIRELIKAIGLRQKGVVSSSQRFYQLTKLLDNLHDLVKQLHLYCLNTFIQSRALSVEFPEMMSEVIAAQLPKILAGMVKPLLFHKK
Procedure, shortened: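 Beta-lactamase reporter read-out: after 16 hr compound treatment at 37C and a further 2 hr at room temperature with LiveBLAzer B/G FRET substrate, fluorescence was measured in PR-UAS-bla HEK 293T cells grown in 2% charcoal-stripped serum.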

[9] = qHTS assay to identify small molecule agonists of the progesterone receptor (PR) signaling pathway - cell viability counter screen (AID 1346799; calls by dose curve; also: nearly all actives have a fitted effect of over 45% in size)
Procedure, shortened: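 Luminescence from CellTiter-Glo, added after the beta-lactamase FRET read in the same wells, gave cytotoxicity in PR-UAS-bla HEK293T cells treated with compounds for 16 hr at 37C.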

[10] = qHTS assay to identify small molecule antagonists of the TGF-beta/Smad signaling pathway - cell viability counter screen (AID 1346824); also: nearly all actives have a fitted effect of over 50% in size
Procedure, shortened: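 Cytotoxicity counter-screen run in the same wells as the beta-lactamase Smad reporter read: CellTiter-Glo luminescence after 30 min at room temperature. HEK 293T SBE-bla cells had 5 hr compound exposure at 37 C with TGF-beta1 (0.25 ng/mL stock).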

[11] = qHTS assay to identify small molecule agonists of the TGF-beta/Smad signaling pathway - cell viability counter screen (AID 1346829); also: top concentration of the series differs between compounds; nearly all actives have a fitted effect of over 45% in size
Procedure, shortened: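 In parallel with the Smad reporter read, viability of HEK 293T cells stably carrying SBE-bla is quantified by ATP luminescence following 5 hr compound treatment.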

[12] = qHTS assay to identify small molecule agonists of the TGF-beta/Smad signaling pathway (AID 1346859; active = well fitted activation curve with a large enough effect in the signal ratio in the repeat runs, not every such curve was filed as active; the % refers to the signal ratio; also: series mostly up to about 77 µM)
Procedure, shortened: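 SBE-bla HEK 293T, 4,000 cells/well, plated o/n; cpd in DMSO, 5 hr, 37 C/5% CO2; B/G FRET substrate 2 hr RT; ex 405, em 460/530 nm.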

[13] = target: Thyrotropin-releasing hormone receptor (Homo sapiens) (UniProt P34981); experiment: qHTS assay to identify small molecule antagonists of the thyrotropin-releasing hormone receptor (TRHR) signaling pathway (AID 1346877; active = well fitted inhibition curve with a large enough effect in the repeat runs, not every such curve was filed as active; also: series mostly up to about 51 µM)
Thyrotropin-releasing hormone receptor (Homo sapiens), sequence (P34981 whole entry, looked up): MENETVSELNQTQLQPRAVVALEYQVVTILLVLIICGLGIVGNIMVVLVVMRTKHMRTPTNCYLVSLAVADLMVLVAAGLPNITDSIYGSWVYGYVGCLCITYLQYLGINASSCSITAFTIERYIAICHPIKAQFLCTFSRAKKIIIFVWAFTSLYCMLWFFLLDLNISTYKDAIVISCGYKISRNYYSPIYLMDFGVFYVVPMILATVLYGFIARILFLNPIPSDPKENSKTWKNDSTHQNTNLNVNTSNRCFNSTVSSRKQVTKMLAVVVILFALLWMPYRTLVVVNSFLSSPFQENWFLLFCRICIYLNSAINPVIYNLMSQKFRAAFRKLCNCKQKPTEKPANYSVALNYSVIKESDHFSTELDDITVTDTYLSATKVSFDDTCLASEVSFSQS
Procedure, shortened: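 Kinetic fluorescence (3 min, 1 s resolution) following stimulation with TRH at 1 nM final; HEK293 cells bearing human TRHR; 5 min compound preincubation at RT; concentration-response over 15 points, triplicates.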

[14] = target: Thyrotropin-releasing hormone receptor (Homo sapiens) (UniProt P34981); experiment: qHTS assay to identify small molecule agonists of the thyrotropin-releasing hormone receptor (TRHR) signaling pathway (AID 1346891; calls by dose curve; also: series mostly up to about 58 µM)
Procedure, shortened: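 Intracellular calcium rise, read as fluorescence every second for 3 min, served as the agonist signal in dye-loaded HEK293 cells expressing TRHR; each compound ran at 15 concentrations in triplicate.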

[15] = Human pregnane X receptor (PXR) small molecule agonists, qHTS cell viability counter screen (AID 1346977); also: nearly all actives have a fitted effect of over 50% in size
Procedure, shortened: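 PXR-Luc HepG2, 2,000 cells/well, 5% charcoal-stripped FBS; 5hr settle; cpd 24hr, 37C/5% CO2; CellTiter-Fluor at 23hr, read 1hr later (fluorescence).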

[16] = target: Androgen receptor (Homo sapiens) (UniProt P10275); experiment: qHTS assay to identify small molecule agonists of the androgen receptor (AR) signaling pathway in the presence of an antagonist (AID 1259381; calls by dose curve; also: nearly all actives have a fitted effect of over 15% in size)
Androgen receptor (Homo sapiens), sequence (P10275 whole entry, looked up): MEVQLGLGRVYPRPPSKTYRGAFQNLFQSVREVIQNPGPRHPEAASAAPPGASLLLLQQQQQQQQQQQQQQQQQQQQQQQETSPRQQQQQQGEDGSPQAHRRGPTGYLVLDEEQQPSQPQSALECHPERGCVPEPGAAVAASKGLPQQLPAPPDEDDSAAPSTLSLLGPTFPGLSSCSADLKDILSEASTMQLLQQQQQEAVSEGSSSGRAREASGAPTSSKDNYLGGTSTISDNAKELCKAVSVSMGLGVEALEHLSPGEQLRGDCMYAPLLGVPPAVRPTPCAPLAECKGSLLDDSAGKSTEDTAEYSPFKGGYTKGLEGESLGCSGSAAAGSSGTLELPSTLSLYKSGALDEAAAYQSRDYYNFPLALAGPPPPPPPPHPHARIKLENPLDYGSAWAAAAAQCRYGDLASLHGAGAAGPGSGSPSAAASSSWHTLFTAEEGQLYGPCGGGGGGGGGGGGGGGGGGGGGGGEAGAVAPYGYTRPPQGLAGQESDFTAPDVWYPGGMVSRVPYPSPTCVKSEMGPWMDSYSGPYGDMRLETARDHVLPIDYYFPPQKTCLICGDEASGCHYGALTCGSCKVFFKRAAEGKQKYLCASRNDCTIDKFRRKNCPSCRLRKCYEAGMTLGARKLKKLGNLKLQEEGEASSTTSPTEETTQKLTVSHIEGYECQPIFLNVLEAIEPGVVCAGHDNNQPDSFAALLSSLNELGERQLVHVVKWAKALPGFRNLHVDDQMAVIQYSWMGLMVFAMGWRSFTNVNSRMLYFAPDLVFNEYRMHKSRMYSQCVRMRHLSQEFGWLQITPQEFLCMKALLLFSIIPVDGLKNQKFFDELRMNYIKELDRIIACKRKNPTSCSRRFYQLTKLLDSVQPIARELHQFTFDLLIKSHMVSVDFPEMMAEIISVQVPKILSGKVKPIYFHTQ
Procedure, shortened: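 Reporter-gene luminescence from MDA-kb2 cells exposed 16hr at 37C (0% CO2) to 15-point compound titrations with 3.0uM final nilutamide as AR antagonist.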

[17] = qHTS assay to identify small molecule antagonists of the progesterone receptor (PR) signaling pathway - cell viability counter screen (AID 1346798);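 also: HEK293T PR-UAS-bla cells stimulated with the agonist R5020; series mostly up to about 92 µM; nearly all actives have a fitted effect of over 50% in size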
Procedure, shortened: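 HEK293T PR-UAS-bla, 2% charcoal-stripped FBS; 4 hr pre-plate; cpd + R5020, 16 h 37C; LiveBLAzer read first; then CellTiter-Glo 30 min RT, luminescence.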

[18] = target: Progesterone receptor (Homo sapiens) (UniProt P06401); experiment: qHTS assay to identify small molecule antagonists of the progesterone receptor (PR) signaling pathway (AID 1346795; active = well fitted inhibition curve with a large enough effect in the signal ratio in the repeat runs, not every such curve was filed as active; the % refers to the signal ratio)
Procedure, shortened: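 Read-out is fluorescence from the LiveBLAzer B/G FRET substrate, cleaved by a UAS-controlled beta-lactamase in PR-UAS-bla HEK293T cells after 16 hr exposure to compound plus 1 nM promegestone (final), followed by 2 hr at room temperature.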

Row | SMILES | Potency [1] | Potency [2] | Potency [3] | Potency [4] | Potency [5] | Potency [6] | Potency [7] | Potency [8] | Potency [9] | outcome [10] | Potency [11] | Potency [12] | outcome [13] | outcome [14] | Potency [15] | Potency [16] | Potency [17] | Potency [18]
1 | COC(C)(C)OC | inactive | inactive | inactive | inactive | inactive | inactive | inactive | inactive | inactive | inactive | inactive | inactive | inactive | inactive | inactive | – | – | –
2 | CCN(CC)c1cccc(O)c1 | inactive | inactive | – | inactive | inactive | – | – | inactive | inactive | inactive | inactive | – | inactive | – | inactive | inactive | inactive | –
3 | CCCCCCCCCCCCCOS(=O)(=O)O | inactive | 54.5 µM (active) | – | – | inactive | inactive | inactive | inactive | – | – | inactive | – | – | – | inactive | inactive | – | inactive
4 | COC(=O)c1sccc1S(N)(=O)=O | inactive | inactive | inactive | inactive | inactive | – | inactive | inactive | inactive | inactive | inactive | inactive | – | – | – | – | inactive | inactive
5 | O=C(O)c1cccc(Oc2ccccc2)c1 | inactive | inactive | inactive | inactive | inactive | inactive | – | inactive | inactive | inactive | inactive | – | inactive | – | inactive | – | inactive | inactive
6 | CC(=O)Oc1cccc(O)c1 | inactive | inactive | inactive | inactive | inactive | – | inactive | inactive | inactive | – | inactive | inactive | inactive | inactive | inactive | – | inactive | –
7 | Cc1ccc2c(c1)CCCN2 | inactive | inactive | inactive | inactive | inactive | inactive | inactive | inactive | – | inactive | – | inactive | inactive | inactive | – | – | inactive | inactive
8 | CC(C)(C)S | inactive | inactive | inactive | inactive | inactive | inactive | inactive | inactive | inactive | inactive | inactive | inactive | inactive | inactive | – | – | inactive | inactive
9 | O=C1[C@@H]2[C@H]3CC[C@H](C3)[C@@H]2C(=O)N1CCCCN1CCN(c2ncccn2)CC1 | inactive | inactive | inactive | inactive | inactive | – | inactive | – | inactive | inactive | inactive | – | – | – | inactive | – | inactive | inactive
